Drawing on PubChem BioAssay (NCATS), this text covers outcome and Potency for 13 compounds.

Test [1] is described as follows: qHTS Assay for Identification of Small Molecule Inducers of Hypoxia Response (AID 2120; active means well fitted curve in the direction sought with a large enough effect in the signal ratio, with a control signal flat, not every such curve was filed as active; the % refers to the signal ratio). In short, it runs like this:
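Read-out: CCF4 FRET emission ratio 460nm/530nm (excitation 405nm), converted to %Activity, with AC50 fitted across a compound titration. ME-180 cells carried an HRE-driven beta-lactamase reporter; compound exposure 17 h, 37 degrees C.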
(Quantitative high-throughput screening tests each substance at several concentrations.)

A short description of test [2]: qHTS for differential inhibitors of proliferation of Plasmodium falciparum line 7G8 (AID 1815).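 Further: parasite growth measured after three days of incubation.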 Further: potency means the concentration at half of the fitted maximal effect.
Test [3] is described as follows: qHTS for differential inhibitors of proliferation of Plasmodium falciparum line GB4 (AID 1816).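 Further: parasite growth measured after 72 h incubation.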 Further: potency means the concentration at half of the fitted maximal effect. As to conditions: Potency: Plasmodium falciparum GB4 proliferation inhibition.
Test [4] can be described thus: qHTS for differential inhibitors of proliferation of Plasmodium falciparum line 3D7 (AID 1876). Further: potency means the concentration at half of the fitted maximal effect.
Test [5] in a line: qHTS for differential inhibitors of proliferation of Plasmodium falciparum line D10 (AID 1877).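 Further: parasites grown with compound for 72 h before DNA staining.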 Further: potency means the concentration at half of the fitted maximal effect.
Test [6] can be described thus: qHTS for differential inhibitors of proliferation of Plasmodium falciparum line W2 (AID 1883).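 Further: parasites grown with compound for 72 h before lysis and staining.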 Further: potency means the concentration at half of the fitted maximal effect. Conditions: Potency: Plasmodium falciparum W2 proliferation inhibition.
A short description of test [7]: qHTS Assay for Modulators of Human Peripheral Myelin Protein 22 (PMP22) Expression/Activity (AID 1967; active means well fitted curve in the direction sought with a large enough effect in the signal ratio; the % refers to the signal ratio). In short, it runs like this: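 Mouse MSC80 Schwann cells carrying Pmp22 promoter–green click beetle luciferase plus EF-alpha–red luciferase control, dosed 24 h at 37 °C. Dual-filter luminescence, overlap-corrected; %Activity from green/red ratio normalised to untreated cells, concentration-response curves fitted.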

The target in test [8] is Ferritin light chain (Equus caballus) (UniProt P02791). The test is described as follows: qHTS Validation Assay for Identification of Novel General Anesthetics (AID 2323). Further: series mostly up to about 77 µM. A digest of the protocol: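 Horse-spleen apoferritin (10 uM) in PBS with 50% saturated 1-aminoanthracene; compounds pin-transferred, 10 min at room temperature. Fluorescence read at 380/535 nm, normalized to free 1-AMA and 1-AMA/apoferritin values; four-parameter Hill fit.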

Test [9] concerns the target ATP-dependent DNA helicase Q1 (Homo sapiens) (UniProt P46063). Put plainly: qHTS Validation Assay for Inhibitors of RecQ-Like Dna Helicase 1 (RECQ1) (AID 2353). A digest of the protocol: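 RECQ1T1 50 nM; forked duplex (20 bp + 30-nt ss tails) 200 nM, ATP 2 mM final; pH 8.0, 2 mM MgCl2, 2.5 ug/ml poly(dI-dC); 15 min compound preincubation; discontinuous kinetic read over 2 h at RT.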

The target of test [10] is RecQ-like DNA helicase BLM (Homo sapiens) (UniProt P54132). Put plainly: qHTS Validation Assay for Inhibitors of Bloom's syndrome helicase (BLM) (AID 2364). In short, it runs like this: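 BLM 50 nM in 25 mM Tris-HCl pH 8.0, 5 mM NaCl, 2 mM MgCl2, 1 mM DTT, 0.01% Tween-20, 2.5 ug/ml poly(dI-dC); 15 min cpd preinc, RT. Start: 200 nM forked DNA + 2 mM ATP (final). TAMRA read, 2 reads 2 h apart.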

Test [11] is described as follows: Cytometric Cell-Based qHTS for Inhibitors of the mTORC1 Signaling Pathway in MEF (Tsc2-/-, p53-/-) Cells (AID 2660).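 Further: Tsc2 and p53 null MEFs carrying empty vector with compound for 24 h; percent of cells above a phospho-rpS6 to PI ratio cutoff in each well; series mostly up to about 38 µM.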 A digest of the protocol:
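Cells are plated, treated with compound for 24 hrs at 37 degree Celsius, then fixed, blocked and immunostained for phospho-rpS6 Ser235/236. Propidium iodide counterstain follows. Per-well % positive cells is derived from the PI-normalized phospho-S6 signal.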

The nature of test [12]: Validation screen for small molecules that induce DNA re-replication in MCF 10A normal breast cells (AID 463097). Further: nearly all actives have a fitted effect of over 60% in size. A digest of the protocol: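 MCF 10A cells exposed to compound 48 hr at 37 C, 5% CO2, then Hoechst-stained 40 min. Laser-scanning imaging of nuclear DNA content (405 nm ex, 500-530 nm em); re-replication scored as rise in nuclei with elevated fluorescence intensity.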

For test [13], the target named is Ubiquitin carboxyl-terminal hydrolase 2 (Homo sapiens) (UniProt O75604). The test is described as follows: qHTS Validation Assay for Inhibitors of Ubiquitin-specific Protease USP2a Using CHOP2 as the Reporter (AID 463106). In short, it runs like this:
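Inhibition is expressed relative to NEM as the full-inhibition control, with concentration-response curves classed by fit quality, magnitude and activity. Enzyme (USP2 core, 10nM) meets 25nM Ub-CHOP2 after compound preincubation; readings are taken at 60min.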

For test [14], the target named is DNA polymerase III PolC-type (Bacillus subtilis (strain 168)) (UniProt P13267). Put plainly: qHTS Validation Assay for the Inhibitors of DNA Replication in Gram-Positive Bacteria (AID 485295).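 Further: PicoGreen fluorescence of double-stranded DNA made on primed circular M13 template; series mostly up to about 57 µM.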 In short, it runs like this: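 Reconstituted B. subtilis Pol III holoenzyme (PolC, beta clamp, SSB, primase) preincubated with compound, then M13Gori single-stranded circular template with dNTPs/NTPs added; room temperature reaction. Stopped with EDTA/PicoGreen; dsDNA fluorescence read, EDTA as full-inhibition control.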

Test [15] addresses Tumor susceptibility gene 101 protein (Homo sapiens) (UniProt Q99816). Put plainly: qHTS Validation Assay for Iinhibitors of HIV-1 Budding by Blocking the Interaction of PTAP/TSG101 (AID 485342; calls by dose curve). A digest of the protocol:
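Tsg101 binding domain (10 uM) with FITC-labeled PTAP peptide (50 nM) in HEPES pH 7.5 buffer, 20 min at r.t. with compounds. Binding measured by fluorescence polarization.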

Test [16] in a line: qHTS Validation Assay to Find Inhibitors of Chronic Active B-Cell Receptor Signaling (AID 485345; active means well fitted curve in the direction sought with a large enough effect in the main read-out, with a control signal flat, not every such curve was filed as active). A digest of the protocol:
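TMD8 ABC-DLBCL cells with dox-inducible green luciferase–IκBα fusion and red native luciferase; compounds 46 uM–3 nM, 4 h at 37C with doxycycline in 0.5% FBS IMDM. Green/red ratio normalized to basal and 10 uM MG-132.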

The target of test [17] is Beta-2 adrenergic receptor (Homo sapiens) (UniProt P07550). The test is described as follows: qHTS validation assay of beta-arrestin-biased ligands of beta2-adrenergic receptor (AID 485366). In short, it runs like this:
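Compound series up to 46 microM applied to beta2-AR/beta-arrestin Tango cells, 18 hr, 37 degrees C, 5% CO2. Read-out: tTA-driven luciferase luminescence, converted to %Activity; concentration-response curves assigned curve classes.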

The nature of test [18]: qHTS for differential inhibitors of proliferation of Plasmodium falciparum line Dd2 (AID 1882). Further: nearly all actives have a fitted effect of over 65% in size. Further: potency means the concentration at half of the fitted maximal effect. Conditions: Potency: Plasmodium falciparum Dd2 proliferation inhibition. In short, it runs like this:
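RBC culture, 0.3% parasitemia / 2.5% Hct final; cpd added by pin tool in DMSO; 72 h, 37 C, 5% CO2; lysis buffer + SYBR Green I, o/n RT dark; FI 485/535; norm. to artemisinin 0.29 uM and DMSO.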

A short description of test [19]: qHTS for differential inhibitors of proliferation of Plasmodium falciparum line HB3 (AID 1886).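 Further: parasites grown with compound for 72 h before SYBR Green readout.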 Further: potency means the concentration at half of the fitted maximal effect. As to conditions: Potency: Plasmodium falciparum HB3 proliferation inhibition.
The nature of test [20]: Quantitative high throughput screen for delayed death inhibitors of the malarial parasite plastid, 96 hour incubation (AID 488745). Further: nearly all actives have a fitted effect of over 70% in size. Further: potency means the concentration at half of the fitted maximal effect. A digest of the protocol:
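Luciferase-expressing P. falciparum, infected RBCs 2% Hct/0.1% parasitemia (final); 96 h cpd exposure, 37 C, 5% CO2; RPMI 1640 + 0.5% Albumax, bicarbonate, gentamycin. Readout: luminescence loss = growth inhibition.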

Inconclusive results are not listed. The source made the active and inactive calls. Unless noted, the call rests on the fitted dose curve; in most records, active means well fitted curve in the direction sought with a large enough effect; inconclusive means small, poorly fitted or top-dose-only effect, or another doubt; inactive means no such curve, though single readings can be large; an effect the other way counts as inactive or inconclusive.

Ferritin light chain (Equus caballus), sequence (P02791 2-175 limits assumed): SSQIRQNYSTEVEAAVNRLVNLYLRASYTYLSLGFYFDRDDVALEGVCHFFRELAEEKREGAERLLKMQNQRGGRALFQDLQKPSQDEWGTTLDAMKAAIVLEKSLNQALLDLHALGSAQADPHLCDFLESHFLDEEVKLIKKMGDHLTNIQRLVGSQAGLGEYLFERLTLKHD
ATP-dependent DNA helicase Q1 (Homo sapiens), sequence (P46063 whole entry, looked up): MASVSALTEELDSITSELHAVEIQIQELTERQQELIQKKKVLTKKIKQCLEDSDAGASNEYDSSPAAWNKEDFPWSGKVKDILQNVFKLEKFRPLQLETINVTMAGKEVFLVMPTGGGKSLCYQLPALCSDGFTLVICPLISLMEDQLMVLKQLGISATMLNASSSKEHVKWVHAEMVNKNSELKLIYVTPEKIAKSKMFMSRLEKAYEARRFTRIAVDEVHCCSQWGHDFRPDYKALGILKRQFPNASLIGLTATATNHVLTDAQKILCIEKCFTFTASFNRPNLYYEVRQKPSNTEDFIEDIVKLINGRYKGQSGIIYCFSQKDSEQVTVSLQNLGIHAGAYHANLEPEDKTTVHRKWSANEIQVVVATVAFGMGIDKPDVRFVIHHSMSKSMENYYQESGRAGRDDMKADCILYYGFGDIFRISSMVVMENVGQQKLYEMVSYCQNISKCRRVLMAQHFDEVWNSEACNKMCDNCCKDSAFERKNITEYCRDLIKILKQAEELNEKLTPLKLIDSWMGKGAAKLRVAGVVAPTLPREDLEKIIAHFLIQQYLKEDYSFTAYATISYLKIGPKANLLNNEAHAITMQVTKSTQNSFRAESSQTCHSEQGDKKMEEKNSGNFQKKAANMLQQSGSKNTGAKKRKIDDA
DNA polymerase III PolC-type (Bacillus subtilis (strain 168)), sequence (P13267 whole entry, looked up): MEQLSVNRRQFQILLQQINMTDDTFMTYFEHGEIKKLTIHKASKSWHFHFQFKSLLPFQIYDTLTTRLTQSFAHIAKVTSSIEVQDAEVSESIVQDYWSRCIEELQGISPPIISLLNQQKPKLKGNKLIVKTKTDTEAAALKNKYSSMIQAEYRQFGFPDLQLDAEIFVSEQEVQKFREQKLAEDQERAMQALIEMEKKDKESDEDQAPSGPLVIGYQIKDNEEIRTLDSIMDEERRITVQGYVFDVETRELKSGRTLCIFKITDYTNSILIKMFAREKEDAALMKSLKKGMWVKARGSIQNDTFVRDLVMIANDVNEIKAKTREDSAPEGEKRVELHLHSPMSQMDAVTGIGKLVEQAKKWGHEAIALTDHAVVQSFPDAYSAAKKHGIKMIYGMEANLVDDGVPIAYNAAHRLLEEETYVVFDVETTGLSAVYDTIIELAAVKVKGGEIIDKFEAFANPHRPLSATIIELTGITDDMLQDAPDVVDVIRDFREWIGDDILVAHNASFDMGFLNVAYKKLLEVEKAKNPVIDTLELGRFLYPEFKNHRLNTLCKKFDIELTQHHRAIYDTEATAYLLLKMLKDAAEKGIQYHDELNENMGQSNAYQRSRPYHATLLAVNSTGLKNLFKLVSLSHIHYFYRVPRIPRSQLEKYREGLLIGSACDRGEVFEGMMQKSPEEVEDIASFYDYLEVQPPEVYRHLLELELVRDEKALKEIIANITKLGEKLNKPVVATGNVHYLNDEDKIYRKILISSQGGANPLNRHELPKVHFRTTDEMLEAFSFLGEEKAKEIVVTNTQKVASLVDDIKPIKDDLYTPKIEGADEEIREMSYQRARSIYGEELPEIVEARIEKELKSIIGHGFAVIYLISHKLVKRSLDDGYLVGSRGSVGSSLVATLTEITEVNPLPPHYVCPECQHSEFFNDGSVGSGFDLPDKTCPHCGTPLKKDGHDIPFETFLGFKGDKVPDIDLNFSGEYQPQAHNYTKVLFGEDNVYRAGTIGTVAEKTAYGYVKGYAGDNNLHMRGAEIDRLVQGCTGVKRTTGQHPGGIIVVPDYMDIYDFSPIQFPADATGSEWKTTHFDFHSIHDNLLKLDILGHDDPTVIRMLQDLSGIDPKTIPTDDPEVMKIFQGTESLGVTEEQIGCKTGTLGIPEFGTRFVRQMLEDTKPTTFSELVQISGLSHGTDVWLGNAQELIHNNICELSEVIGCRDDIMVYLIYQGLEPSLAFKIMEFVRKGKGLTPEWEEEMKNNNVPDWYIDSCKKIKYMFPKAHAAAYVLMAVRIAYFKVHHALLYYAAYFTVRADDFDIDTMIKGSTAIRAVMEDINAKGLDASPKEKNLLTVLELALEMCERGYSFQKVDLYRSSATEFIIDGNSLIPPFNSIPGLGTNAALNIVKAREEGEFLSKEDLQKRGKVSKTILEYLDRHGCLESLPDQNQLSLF
Tumor susceptibility gene 101 protein (Homo sapiens), sequence (Q99816 whole entry, looked up, the tested form may be a part): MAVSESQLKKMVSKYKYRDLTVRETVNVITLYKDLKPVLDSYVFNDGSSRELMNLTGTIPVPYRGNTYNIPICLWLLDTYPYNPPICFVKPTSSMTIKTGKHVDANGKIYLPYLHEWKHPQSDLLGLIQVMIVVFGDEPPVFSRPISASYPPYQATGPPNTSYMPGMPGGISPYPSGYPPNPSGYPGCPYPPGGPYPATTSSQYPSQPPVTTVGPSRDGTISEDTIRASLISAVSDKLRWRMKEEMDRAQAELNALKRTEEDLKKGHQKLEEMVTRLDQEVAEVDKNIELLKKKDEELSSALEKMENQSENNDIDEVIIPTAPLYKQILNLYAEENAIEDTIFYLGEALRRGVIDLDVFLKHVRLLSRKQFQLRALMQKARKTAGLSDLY
Beta-2 adrenergic receptor (Homo sapiens), sequence (P07550 whole entry, looked up): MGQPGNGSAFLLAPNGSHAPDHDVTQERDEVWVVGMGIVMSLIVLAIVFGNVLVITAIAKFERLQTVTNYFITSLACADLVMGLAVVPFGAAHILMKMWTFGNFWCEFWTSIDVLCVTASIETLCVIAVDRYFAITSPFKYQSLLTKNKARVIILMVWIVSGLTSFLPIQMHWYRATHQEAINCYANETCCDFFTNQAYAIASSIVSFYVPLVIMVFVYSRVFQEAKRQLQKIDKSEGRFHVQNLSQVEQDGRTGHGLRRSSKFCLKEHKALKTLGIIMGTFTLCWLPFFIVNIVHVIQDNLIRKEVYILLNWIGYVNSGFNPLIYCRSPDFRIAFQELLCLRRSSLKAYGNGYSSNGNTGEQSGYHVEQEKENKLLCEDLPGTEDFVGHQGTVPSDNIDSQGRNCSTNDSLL
Ubiquitin carboxyl-terminal hydrolase 2 (Homo sapiens), sequence (O75604 whole entry, looked up): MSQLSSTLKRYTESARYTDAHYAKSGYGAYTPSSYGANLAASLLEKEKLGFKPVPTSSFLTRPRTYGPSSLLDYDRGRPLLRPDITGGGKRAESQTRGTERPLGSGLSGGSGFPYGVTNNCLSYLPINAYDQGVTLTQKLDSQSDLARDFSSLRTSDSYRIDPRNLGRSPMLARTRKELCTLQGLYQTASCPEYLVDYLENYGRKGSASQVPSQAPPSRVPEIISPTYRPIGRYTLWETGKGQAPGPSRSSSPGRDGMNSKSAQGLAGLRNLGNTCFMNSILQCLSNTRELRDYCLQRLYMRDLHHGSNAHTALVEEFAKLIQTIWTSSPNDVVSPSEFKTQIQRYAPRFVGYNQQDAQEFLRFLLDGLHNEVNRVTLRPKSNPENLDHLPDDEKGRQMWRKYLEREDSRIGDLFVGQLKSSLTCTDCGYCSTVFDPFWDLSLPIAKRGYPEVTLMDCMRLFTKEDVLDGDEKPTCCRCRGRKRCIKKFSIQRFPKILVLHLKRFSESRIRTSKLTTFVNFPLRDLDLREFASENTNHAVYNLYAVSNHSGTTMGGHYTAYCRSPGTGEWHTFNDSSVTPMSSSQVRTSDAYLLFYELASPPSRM

Turning to `CCCCCCc1ccc(O)cc1O`, the compound was called inactive in [1].

For `CC(=O)Oc1ccc(C(c2ccc(OC(C)=O)cc2)c2ccccn2)cc1`, the call in [1] was inactive.

Regarding `CC(=O)O[C@]1(C(C)=O)CC[C@H]2[C@@H]3C[C@H](C)C4=CC(=O)CC[C@]4(C)[C@H]3CC[C@@]21C`, the outcome in test [1] was inactive.

As for `C=CCc1ccc(O)c(OC)c1`, in test [1], the call was inactive.

`CN1C2CCC1CC(OC(=O)c1c[nH]c3ccccc13)C2` (centres undefined): the Potency in [2] was 7080 nM (active); in test [3], 11200 nM (active); in [4] it was 10000 nM (active); in [5], 11200 nM (active); in test [6] it was 8910 nM (active). For the same compound, the compound was called inactive in [7], in test [8], in [9], in test [10], in test [11] and in [12]. In addition, the call in test [13], in [15], in [16] and in test [17] was inactive. Besides, in test [14], the Potency result was “inactive”.

As for `C[N+]1(CCCCC[N+]2(C)CCCC2)CCCC1`, the Potency entry in [2], in test [3], in test [4], in test [5], in test [18] and in test [6] was “inactive” throughout. In addition, the Potency entry in [19] and in [14] was “inactive” each time. The outcome in test [8], in test [9], in test [11], in [12], in [13] and in test [15] was inactive. Further, the call in [16] and in test [17] was inactive.

For `CC(C)C[C@H]1C(=O)N2CCC[C@H]2[C@]2(O)O[C@](NC(=O)[C@@H]3C=C4c5cccc6[nH]c(Br)c(c56)C[C@H]4N(C)C3)(C(C)C)C(=O)N12`, the call in test [11], in test [13], in [15], in [16] and in test [17] was inactive. In addition, the Potency entry in test [14] is “inactive”.

Consider `CC(=O)O[C@H]1C[C@@H]2CC[C@@H]3[C@H](CC[C@@]4(C)[C@H]3C[C@H]([N+]3(C)CCCCC3)[C@@H]4OC(C)=O)[C@@]2(C)C[C@@H]1[N+]1(C)CCCCC1`, for which the compound was classed as inactive in test [13], in [15], in test [16] and in [17]. Further, in test [14], the Potency result was “inactive”.

Take `COC(=O)[C@H]1[C@H]2C[C@H]3c4[nH]c5ccccc5c4CCN3C[C@H]2CC[C@@H]1O`: the Potency result in test [4], in test [5], in test [18], in test [19] and in test [14] was “inactive” each time. Also, the compound was classed as inactive in test [8], in [9], in test [11], in [12], in test [13] and in test [15]. Besides, the result in test [16] and in test [17] was inactive.

For the compound `CN=C(NC#N)Nc1ccc(C2=NNC(=O)CC2C)cc1` (centres undefined), the Potency result in [3], in test [4], in [5], in test [18], in test [6] and in [19] was “inactive” in each case. In addition, in [20], the Potency entry was “inactive”. The compound was classed as inactive in test [8], in test [9] and in [12].

As for `COc1cc(NS(C)(=O)=O)ccc1Nc1c2ccccc2nc2ccccc12`, the Potency is 1000 nM (active) in test [2]; 891 nM (active) in [3]; 891 nM (active) in test [4]; 1410 nM (active) in test [5]; 2510 nM (active) in test [18]; 1000 nM (active) in test [6]. In addition, the Potency in test [19] is 1410 nM (active); in [20], 1170 nM (active). Also, the result in [8], in test [13], in test [15] and in test [17] was inactive.

In the case of `COC1=CC(=O)C[C@@H](C)[C@]12Oc1c(Cl)c(OC)cc(OC)c1C2=O`, the compound was classed as inactive in test [1].

Take `C[C@@H]1C(=O)NC2=Nc3cccc(Cl)c3CN21`: the Potency entry in test [2], in test [4], in test [5], in [18], in [19] and in [14] was “inactive” throughout. In [20], the Potency result is “inactive”. Further, the outcome in [7], in [8], in test [9], in [11], in test [12] and in [13] was inactive. For the same compound, the compound was classed as inactive in [15], in [16] and in [17].
